# Shown are actives, neighbours in structure and some others; about 17% of the full set was active somewhere.
# TDP1 cell noCPT = qHTS for Inhibitors of human tyrosyl-DNA phosphodiesterase 1 (TDP1): qHTS in cells in absence of CPT | Potency, µM (titrated, usually from 46.2 µM), inactives show at the top dose activity change, negative = growth inhibition, most hits filed as inhibitors | DT40 Tdp1-/- hTDP1 cells, no CPT, ATP luminescence, 48 h | 15% of 420,000 active | AID 686978, 2013; note: % is set by controls: 0 for no effect and ±100 for the full control effect; nearly all actives have a fitted effect of over 55% in size
#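 Cells were dispensed at 400 per well, compounds added by pin tool, plates incubated ≥48 hr at 37 °C, then CellTiter-Glo added for 30 min at room temperature before luminescence reading. Line: DT40 Tdp1-/- complemented with hTDP1; camptothecin omitted.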
# DT40 TDP1 CPT = qHTS for Inhibitors of human tyrosyl-DNA phosphodiesterase 1 (TDP1): qHTS in cells in presence of CPT; chicken DT40 Tdp1-/-;hTDP1 cells + 20 nM CPT, ATP luminescence, 48 h; 12% of 420,000 active; Potency, µM (top dose mostly 46.2 µM), for inactives: top-dose activity change, negative = growth inhibition, actives largely listed as inhibitors; note: % is set by controls: 0 for no effect and ±100 for the full control effect; nearly all actives have a fitted effect of over 55% in size
#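 Cell growth measured by CellTiter-Glo luminescence after a minimum 48 h, 37 C compound exposure with 20 nM CPT in Tdp1-knockout DT40 cells stably expressing hTDP1, seeded 400/well; qHTS titration format.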
# TDP1 block = qHTS Assay for Inhibitors of Tyrosyl-DNA Phosphodiesterase (TDP1); recombinant TDP1, AlphaScreen DNA substrate cleavage; AID 485290, 2010; Potency, µM (doses to about 130 µM), for inactives: top-dose activity change, negative = inhibition, hits mostly inhibitors; 0.28% of 350,000 active; note: % is set by controls: 0 for no effect and ±100 for the full control effect; nearly all actives have a fitted effect of over 40% in size
#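 Enzyme-compound mixtures sat 15 min at room temperature, followed by a 5 min reaction with 15 nM final substrate and 10 min with AlphaScreen beads. Recombinant human Tdp1 was used at 1 nM final.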
# ClpP mod = qHTS Assay for Activators of ClpP. Potency, µM (titrated, usually from 57.5 µM), inactives show top-dose activity change, negative = active. ATP-dependent Clp protease proteolytic subunit (Bacillus subtilis (strain 168)), P80244. 1.9% of 340,000 active. purified B. subtilis ClpP, FRET peptide cleavage, 20 min; active = well fitted falling curve with a large enough effect; inconclusive = small, poorly fitted or top-dose-only effect; inactive = no such curve, though single readings can be large or run the other way; note: the source files actives as falling curves though it sought activators and does not explain the sign; nearly all actives have a fitted effect of over 65% in size
# Target sequence (P80244 whole entry, looked up): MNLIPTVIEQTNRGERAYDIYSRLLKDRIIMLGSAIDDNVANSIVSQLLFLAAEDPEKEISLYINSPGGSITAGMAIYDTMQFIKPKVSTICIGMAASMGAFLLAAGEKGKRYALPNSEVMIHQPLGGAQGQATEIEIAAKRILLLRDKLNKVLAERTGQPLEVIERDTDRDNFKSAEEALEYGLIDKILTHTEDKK
#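 Purified B. subtilis ClpP, 10 microg/mL final in Tris/HCl pH8 with KCl, BSA, glycerol and Tween-20, cleaved an Abz/nitrotyrosine-quenched decapeptide. Fluorescence (ex 320, em 430) was read at 0 and 20 min at room temperature. Delta was normalized to 5.8 microM ADEP and DMSO/no-enzyme controls.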
# * hit, by the source's call; ? = inconclusive; / = not tested or not shown; [ ] = remark or other dose. Unless noted, calls come from the whole dose curve; as a rule, active = well fitted curve in the direction sought with a large enough effect; inconclusive = small, poorly fitted or top-dose-only effect, or another doubt; inactive = no such curve, though single readings can be large; an effect the other way counts as inactive or inconclusive. Potency is the fitted concentration of half-maximal effect.
SMILES,TDP1 cell noCPT,DT40 TDP1 CPT,TDP1 block,ClpP mod
Cc1c(C(=O)N(C)Cc2nc3ccccc3c(=O)[nH]2)oc2ccccc12,23.1µM*,?,1.5%,-1.5%
CCC12OC(=N)C(C#N)(C1C)C(C#N)(C#N)C(c1ccccc1)O2 (stereo not given),-0.5%,5.2%,2.3%,7.08µM*
Brc1ccc(/C=N/Nc2ncnc3c2cnn3Cc2ccccc2)cc1,14.6µM*,18.4µM*,6.0%,-5.2%
CCCCn1c(SCc2nc3ccccc3s2)nc2cc(S(N)(=O)=O)ccc21,16.4µM*,16.4µM*,7.0%,-0.4%
CCOc1ccc(-c2cc3c(=O)n(Cc4nc(-c5ccccc5OCC)oc4C)ccn3n2)cc1Cl,-1.1%,-5.7%,1.8%,-3.9%
O=C(/C=C/c1cccnc1)c1ccc(O)cc1,14.6µM*,?,/,/
COc1cccc(NC(=O)CCC2CCN(C(=O)c3c(C)noc3C)CC2)c1,?,?,-0.1%,-2.1%
CCOc1ccc(/C=C2/Sc3ccc(C(=O)N4CCOCC4)cc3N(C)C2=O)cc1OC,16.4µM*,?,5.0%,/
O=C(O)CCC(=O)Nc1ccccc1C(=O)NCc1ccccc1,-2.1%,-0.2%,0.0%,0.2%
COCc1cc(=O)n2[nH]c(C)c(-c3ccc(Cl)cc3)c2n1,16.4µM*,13µM*,/,4.1%
Cc1ccc(N2C(=O)CSC23C(=O)N(CC(=O)Nc2ccc(C)cc2C)c2ccccc23)cc1 (stereo not given),?,?,6.3%,-1.3%
COc1cc(/C=N/NC(=O)c2nnn(-c3nonc3N)c2C(C)C)ccc1OCc1ccccc1,20.6µM*,?,2.4%,?
O=C(Oc1ccc(OC(=O)N2CCCCC2)cc1)c1ccccc1,0.0461µM*,?,5.6%,0.2%
C=CCn1c(=O)/c(=C/c2ccc(Cl)cc2)s/c1=C(\C#N)c1nnc2n1CCCCC2,6.51µM*,20.6µM*,/,0.6%
O=C(NCC(c1ccco1)N1CCCC1)c1sc2ccccc2c1Cl (stereo not given),20.6µM*,?,6.5%,-1.4%
C=C1CCC2C(C)(CO)C(O)CCC2(C)C1C/C=C1\C(=O)OCC1O (stereo not given),5.01µM*,3.98µM*,12.8%[56.1 µM],1.2%
CSc1ncccc1C(=O)N1CCN(S(=O)(=O)c2cc(C)ccc2C)CC1,-28.5%,-11.7%,/,/
Cc1ccc(CNC(=S)Nc2ccc(C)c([N+](=O)[O-])c2)cc1,14.6µM*,23.1µM*,0.0%,-1.3%
CC(C)CN1CC2(CCN(S(=O)(=O)c3ccccc3)CC2)C1,-3.1%,0.7%,/,/
C=CCN(c1ccc(F)cc1)S(=O)(=O)c1cc(C(=O)OCC(=O)N(C)C2CCS(=O)(=O)C2)ccc1Cl (stereo not given),-7.7%,-20.4%,4.3%,-3.7%
COCc1ccc(CN2CCOc3c(O)cc(-c4cc(C)c5ccc(F)cc5n4)cc3C2)o1,?,-0.7%[9.04 µM],/,/
CC(=O)c1c(C)n(-c2cccc(Cl)c2)c2ccc(O)cc12,0.517µM*,?,/,/
COc1ccc(CN2CCN(c3nc4ccccc4s3)CC2)cc1,?,?,/,-3.1%
Cc1ccc(-c2nn(C)c(=O)c3ccccc23)cc1S(=O)(=O)NCCCN(C)C,0.0%,1.1%,-1.1%,-4.2%
Cc1ccccc1NC(=S)NC1CCN(Cc2ccccc2)CC1,-37.6%,-28.3%,-1.1%,1.1%
SMILES,TDP1 cell noCPT,DT40 TDP1 CPT,TDP1 block,ClpP mod
CCCNC(=S)Nc1ccc(Oc2ccccc2)cc1,16.4µM*,?,1.9%,1.4%
Cc1nc2ccccc2cc1C(=O)O,4.3%,-0.9%,4.7%,-3.2%
COC(=O)[C@@]12C[C@@H](CC(=O)NCc3ccc(C)o3)C(=O)N(Cc3cccc4ccccc34)C1=CCC(C)(C)C2,16.4µM*,20.6µM*,/,-1.7%
COC(=O)[C@]12CCCCC=C1N(Cc1ccc(Cl)cc1Cl)C(=O)[C@H](CC(=O)NCCc1ccccc1OC)C2,?,?,/,-2.2%
Clc1ccc2c(N/N=C/c3ccccc3Br)ccnc2c1,2.91µM*,7.31µM*,3.4%,-7.9%
Cn1c(=O)c(=O)n(C)c2cc(S(=O)(=O)N3CCCC3C(=O)NCc3cccnc3)ccc21 (stereo not given),9.8%,5.6%,/,/
Cn1cnnc1Sc1ccc(C(=O)NCCC23CC4CC(CC(C4)C2)C3)cc1[N+](=O)[O-],?,10.3µM*,0.0%,-4.4%
CCN(CC)CCn1c(NC(=O)c2ccc(C)cc2)nc2ccccc21,?,-18.6%,/,-1.1%
CCOC(=O)N1CCN(S(=O)(=O)c2ccc(C(=O)Nc3sc4c(c3C(N)=O)CCN(CC)C4)cc2)CC1,20.6µM*,?,6.1%,-5.3%
CCc1cc(CNC(=O)CCc2nnc(CCCc3ccccc3)o2)on1,7.5%,5.3%,3.6%,-1.0%
C=C(C)c1nc(Oc2ccccc2)nc(Oc2ccccc2)n1,6.51µM*,7.31µM*,/,-2.4%
O=S(=O)(c1cccc(-c2cn3ccccc3n2)c1)N1CCCCC1,-23.4%,-24.8%,1.1%,-25.6%
Cc1ccccc1Nc1nnc(SCc2nc3ccccc3c(=O)[nH]2)s1,/,/,-2.7%,/
O=c1[nH]nc(Cc2ccccc2)c2ccccc12,-28.1%,7.31µM*,2.3%,-0.2%
COc1ccc([N+](=O)[O-])cc1NC(=O)C(C)OC(=O)/C=C/c1ccco1 (stereo not given),?,-13.0%,-2.6%,2.0%
CCOc1ccc(CCN2C(=S)N([C@@H](Cc3ccccc3)CN3CCC[C@@H]3CN3C(=S)NC[C@@H]3Cc3ccc(O)cc3)C[C@@H]2CC(C)C)cc1,9.2µM*,9.2µM*,/,0.5%
CCc1cccc(C)c1NC(=S)NCc1cccn1C,?,20.6µM*,5.8%,1.6%
CCOc1cc(CN2CCN(c3cccc(C(F)(F)F)c3)CC2)ccc1O,16.4µM*,16.4µM*,9.4%,-0.3%
CCCN(Cc1ccccc1)C(=S)Nc1cccc(C)c1C,?,?,0.0%,/
Nc1nc[nH]c(=O)c1N,-6.7%,-0.2%,/,-28.3%
CCNC(=O)C1CCCN(C(=O)c2cccc(Cl)c2)CC1 (stereo not given),1.2%,-8.7%,/,-0.4%
CCCC[C@@H]1CCCO[C@@](C(=O)NCc2cc(C)n(C)n2)(C(F)(F)F)C1,?,?,11.5%,1.1%
Cc1ccc2nc(-c3cccnc3)c(Nc3ccc(C(C)C)cc3)n2c1,-5.4%,-24.9%,0.0%,-12.9%
Cn1ccc(C(=O)Oc2ccc(C(=O)Nc3ccc(F)cc3F)cc2)n1,-10.8%,-11.2%,6.3%,1.0%

# Screening results deposited in PubChem by National Center for Advancing Translational Sciences (NCATS).
